Cruzain Triton – blocks cruzain activity in presence of Triton detergent | P25779 | purified cruzain, Z-FR-AMC fluorescence, 0.01% Triton | Potency, µM, without a hit: max response, negative = inhibition, usual class: inhibitors | actives 0.43% (n = 200,000) | AID 1478;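 note: plate controls were neutral wells for no effect and buffer without enzyme for full effect; nearly all actives have a fitted effect of over 40% in size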
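15 min RT preincubation of 1.5 nM cruzain with compound, then 2 uM Z-FR-AMC added; kinetic AMC fluorescence, 60 s delta. Triton X-100 0.01%, pH 5.5.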
Cruzain noTriton – blocks cruzain activity in detergent-free assay. purified cruzain, Z-FR-AMC fluorescence, no detergent. actives 2.3% (n = 200,000). Potency, µM, without a hit: max response, negative = inhibition, most hits filed as inhibitors. AID 1476;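 note: plate controls were enzyme without inhibitor for no effect and buffer without enzyme for full effect; nearly all actives have a fitted effect of over 40% in size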
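Purified cruzain at 1.5 nM, pre-incubated 15 min with compound at room temperature in 100 mM sodium acetate pH 5.5, 5 mM DTT, 0.00005% Triton X-100. Reaction started with 2 uM Z-FR-AMC; AMC fluorescence increase over 60 s gives rate.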
* hit, by the source's call; ? = inconclusive. Most compounds without a hit are left out; they make up all but 2.4% or so of the library. Calls come from the whole dose curve; as a rule, active = well fitted curve in the direction sought with a large enough effect; inconclusive = small, poorly fitted or top-dose-only effect, or another doubt; inactive = no such curve, though single readings can be large; an effect the other way counts as inactive or inconclusive. Potency is the fitted concentration of half-maximal effect.

SMILES	Cruzain Triton	Cruzain noTriton
CCc1ccc(NC(=O)CSc2nc3n[nH]c(C)c3c(=N)n2-c2cccc(OC)c2)cc1	-12%	13µM*
CCCCn1c(/C=N/Nc2nc3ccccc3[nH]2)nc2ccccc21	-11%	?
CC(C)(C)C(=O)[C@H](C(c1ccccc1)N1CCOCC1)N1CCOCC1 (some centres not stated)	5%	3%
Cc1ccc(-c2csc(NC(=O)C3CCN(S(=O)(=O)c4cccs4)CC3)n2)cc1	-4%	?
COc1ccc(C(C(=O)NC2CCCC2)N(C(=O)c2snc(-c3ccc(F)cc3)c2N)c2ccc(F)cc2)cc1 (configuration not stated)	3%	25µM*
O=c1cc2nc(-c3ccccc3)nc(SCc3cccc(Br)c3)n2[nH]1	2%	-18%
CCOC(=O)c1ccc(NC(=O)Nc2ccc3c(c2)OCCO3)cc1	-12%	1%
Cc1ccc(C2Nc3cccc4cccc(c34)N2)s1	-8%	20µM*
O=C(CSc1ncc2c(n1)-c1ccccc1N(Cc1ccc(F)cc1)S2(=O)=O)c1ccc(Br)cc1	-3%	?
Cc1noc(Cn2c(=O)c3ccccc3n(CC(=O)Nc3ccccc3C(F)(F)F)c2=O)n1	-1%	1%
O=C(Nc1ccc2c(c1)oc1ccccc12)c1ccc2c(c1)OCO2	-1%	?
CCCc1cc(=O)oc2c(CN3CCN(C)CC3)c(O)c(Cl)cc12	32µM*	?
Cc1ccc(N2C(=O)CS(=O)(=O)C23C(=O)N(Cc2cccc(F)c2)c2ccccc23)cc1Cl (configuration not stated)	-5%	2µM*
Cc1ccc(CNC(=O)C2CCN(S(=O)(=O)c3c(C)noc3/C=C/c3ccccc3F)CC2)o1	-3%	-8%
COc1ccc(-c2cccc(-c3cc(=O)oc4ccc(C(C)(C)C)cc34)c2)cc1	0%	35µM*
COCCn1c(=NC(=O)CN2C(=O)CCC2=O)sc2cc(S(N)(=O)=O)ccc21	-6%	5%
CCCC[C@@H]1C[C@H]1C(NC(=O)c1cccs1)c1ccc(-c2ccccc2)cc1 (some centres not stated)	6%	-20%
CCCC[C@@H](C=O)NC(=O)[C@H](CC(C)C)NC(=O)[C@H](CC(C)C)NC(C)=O	?	0.0032µM*
O=C(c1cn(-c2ccccc2)nc1-c1ccccc1)n1nnc2ccccc21	-3%	?
O=c1oc2ccccc2cc1-c1csc(NN=C2CCCC2)n1	-10%	-12%

High-throughput results as filed in PubChem.
